AC50 and outcome data for three molecules are collected here from PubChem BioAssay (EPA / NIEHS).

Molecules are shown by their SMILES. “And” between values parts separate entries of the source, which are not always exact repeats. Equal entries are not always repeated. Results filed as inconclusive are left out. Some compounds were tested as several samples or in several runs, with calls that do not always agree. The source made the active and inactive calls. Rule for the calls, unless noted: active = hit-call score of the fitted dose curve at least 0.9, where 1 is the maximum; inactive = score below 0.9.

Assay [1] can be described thus: BSK_4H_Eotaxin3: BioMAP Diversity Plus: 4H Assay for Eotaxin 3 Biomarker Activity (AID 2283000).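 For outcome: CCL26 protein level quantified by ELISA in parallel with SRB cytotoxicity check.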 The following applies: primary human endothelial cells (HUVEC); actives raise or lower the signal. The method, boiled down: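 Endothelial primary cells (human umbilical vein) exposed to compound for 24 h. ELISA detection of Eotaxin-3.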
The target of assay [2] is human Peroxisome Proliferator-activated Receptor alpha (PPARa), PPARA (gene 5465) (UniProt Q07869). The assay can be described thus: ATG_PPARa_TRANS: Attagene TRANS-FACTORIAL HepG2 Assay for human Peroxisome Proliferator-activated Receptor alpha (PPARa) (AID 2283001; active = hit-call score of the fitted dose curve at least 0.9, where 1 is the maximum;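 for AC50: potency for gain of reporter signal over DMSO so agonist or activator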). An outline of the steps: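 Transfected HepG2 cells treated with test chemical for 24 h. RNA isolated, reverse-transcribed with oligo(dT), PCR-amplified, FAM-labelled and HpaI-digested. Fragments sized by capillary electrophoresis; gain-of-signal fit relative to DMSO.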

The target of assay [3] is human Peroxisome Proliferator-activated Receptor delta (PPARd), PPARD (gene 5467) (UniProt Q03181). Briefly: ATG_PPARd_TRANS: Attagene TRANS-FACTORIAL HepG2 Assay for human Peroxisome Proliferator-activated Receptor delta (PPARd) (AID 2283002; active = hit-call score of the fitted dose curve at least 0.9, where 1 is the maximum). An outline of the steps: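 Read-out is induced reporter mRNA, quantified by RT-PCR with fluorescent labelling and capillary electrophoresis after 24 h dosing. Cells are HepG2 transiently carrying multiple GAL4-UAS reporter units driven by exogenous NR-GAL4 chimeras; DMSO serves as baseline.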

Read-out in assay [4]: Intercellular Adhesion Molecule 1 (ICAM1), ICAM1 (gene 3383)
Briefly: BSK_3C_ICAM1: BioMAP Diversity Plus: 3C Assay for Intercellular Adhesion Molecule 1 (ICAM1) Biomarker Activity (AID 2283003). The following applies: primary human endothelial cells (HUVEC); actives raise or lower the signal. The method, boiled down:
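Using DMSO as baseline, bidirectional curve fitting was applied to ICAM-1 ELISA signals from HUVEC in the 3C system, measured 24 h after compound addition.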

The nature of assay [5]: BSK_3C_Proliferation: Cell Proliferation Assessment in the BioMAP Diversity Plus: 3C Assay (AID 2283006).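 For AC50: potency may reflect either rise or fall in cell number versus DMSO.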 The following applies: primary human endothelial cells (HUVEC). The method, boiled down: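 Measured here: sulforhodamine B (0.1%) staining of TCA-fixed sub-confluent umbilical vein endothelial cultures 48 h post-dosing, absorbance 560 nm. DMSO served as negative control and baseline; both signal gain and loss were modelled.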

Assay [6] addresses Peroxisome proliferator-activated receptor gamma (Homo sapiens) (UniProt P37231). Briefly: ATG_PPARg_TRANS: Attagene TRANS-FACTORIAL HepG2 Assay for human Peroxisome Proliferator-activated Receptor-gamma (PPARg) (AID 2283007; active = hit-call score of the fitted dose curve at least 0.9, where 1 is the maximum). An outline of the steps:
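A TRANS-format multiplexed reporter assay measures activity of an exogenous chimeric NR-Gal4 protein in HepG2 cells. After 24 h of chemical exposure, reporter transcripts are amplified, fluorescently labelled and sized by capillary electrophoresis, with gain of signal scored against DMSO.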

Assay [7] deals with Nuclear receptor subfamily 1 group I member 2 (Homo sapiens) (UniProt O75469). Briefly: ATG_PXR_TRANS: Attagene TRANS-FACTORIAL HepG2 Assay for human Pregnane X Receptor (PXR) (AID 2283008; active = hit-call score of the fitted dose curve at least 0.9, where 1 is the maximum). An outline of the steps: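 Transactivation by exogenous PXR–GAL4 fusion measured as reporter transcript induction after 24 h compound treatment of transfected human HepG2 cells. Read-out via RT-PCR and capillary electrophoresis of labelled fragments, fitted upward relative to DMSO.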

Assay [8] has as its target human RAR-related Orphan Receptor gamma (RORg), RORC (gene 6097) (UniProt P51449). Briefly: ATG_RORg_TRANS: Attagene TRANS-FACTORIAL HepG2 Assay for human RAR-related Orphan Receptor gamma (RORg) (AID 2283011; active = hit-call score of the fitted dose curve at least 0.9, where 1 is the maximum). The method, boiled down: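 Activity is scored as increase in GAL4-UAS reporter mRNA over DMSO, detected by fluorescent RT-PCR and capillary electrophoresis in HepG2 cells transiently expressing a RORg-Gal4 chimera, 24 h after dosing.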

Assay [9] deals with Retinoic acid receptor RXR-alpha (Homo sapiens) (UniProt P19793). Briefly: ATG_RXRa_TRANS: Attagene TRANS-FACTORIAL HepG2 Assay for human Retinoid X Receptor alpha (RXRa) (AID 2283012; active = hit-call score of the fitted dose curve at least 0.9, where 1 is the maximum). The method, boiled down: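 Chimeric NR-GAL4 trans-activation in HepG2, 24 h treatment; reporter transcripts quantified by fluorescence on capillary electrophoresis, analysed for upward change from DMSO.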

The target in assay [10] is human Retinoid X Receptor beta (RXRb), RXRB (gene 6257) (UniProt P28702). Briefly: ATG_RXRb_TRANS: Attagene TRANS-FACTORIAL HepG2 Assay for human Retinoid X Receptor beta (RXRb) (AID 2283013; active = hit-call score of the fitted dose curve at least 0.9, where 1 is the maximum). The method, boiled down: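 After a 24 h incubation with test chemical, transfected HepG2 cells carrying NR-Gal4 fusions and GAL4-UAS reporter transcription units yield RNA whose reporter cDNA is FAM-labelled, HpaI-cut and sized by capillary electrophoresis; increases over DMSO are scored.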

The target of assay [11] is human Thyroid Receptor alpha (THRa1), THRA (gene 7067) (UniProt P10827). Briefly: ATG_THRa1_TRANS: Attagene TRANS-FACTORIAL HepG2 Assay for human Thyroid Receptor alpha (THRa1) (AID 2283014; active = hit-call score of the fitted dose curve at least 0.9, where 1 is the maximum). The method, boiled down: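 First, HepG2 cells receive multiple GAL4-UAS reporter units and the chimeric receptor. They are then dosed for 24 h, after which RNA is reverse-transcribed, amplified, labelled, HpaI-cut and sized by capillary electrophoresis; gain relative to DMSO is scored.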

Read-out in assay [12]: E-selectin (Homo sapiens) (UniProt P16581)
Briefly: BSK_3C_Eselectin: BioMAP Diversity Plus: 3C Assay for Eselectin Biomarker Activity (AID 2283015).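 Note: cell surface E-selectin protein quantified by ELISA 24 h after dosing.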 The following applies: primary human endothelial cells (HUVEC); actives raise or lower the signal. An outline of the steps:
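Human vascular endothelium from umbilical vein is exposed to test chemicals for 24 h. E-selectin levels are read by ELISA and compared with DMSO controls.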

Read-out in assay [13]: Interleukin-1 alpha (IL1a), IL1A (gene 3552)
Briefly: BSK_BE3C_IL1a: BioMAP Diversity Plus: BE3C Assay for Interleukin-1 alpha (IL1a) Biomarker Activity (AID 2283016). The settings on record: primary human bronchial epithelial cells; actives raise or lower the signal. The method, boiled down: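 Measured in human lung primary bronchial epithelial cells: IL-1a by ELISA at 24 h after dosing, with bidirectional fitting against DMSO.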

Read-out in assay [14]: Monocyte Chemoattractant Protein-1 (MCP1), CCL2 (gene 6347)
Briefly: BSK_4H_MCP1: BioMAP Diversity Plus: 4H Assay for Monocyte Chemoattractant Protein-1 (MCP1) Biomarker Activity (AID 2283018). The following applies: primary human endothelial cells (HUVEC); actives raise or lower the signal. An outline of the steps: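 Primary human umbilical vein endothelium is exposed to chemical for 24 h before MCP-1 is assayed by ELISA. Concentration-response fitted bidirectionally relative to DMSO.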

Read-out in assay [15]: Interleukin-8 (IL8), CXCL8 (gene 3576)
Briefly: BSK_3C_IL8: BioMAP Diversity Plus: 3C Assay for Interleukin-8 (IL8) Biomarker Activity (AID 2283020). The following applies: primary human endothelial cells (HUVEC); actives raise or lower the signal. An outline of the steps: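 Using DMSO-treated wells as the baseline, bidirectional curve fitting was applied to ELISA-measured IL-8 from human umbilical vein endothelial cultures sampled 24 h after compound addition.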

Read-out in assay [16]: Monokine induced gamma interferon (MIG), CXCL9 (gene 4283)
Briefly: BSK_3C_MIG: BioMAP Diversity Plus: 3C Assay for Monokine induced gamma interferon (MIG) Biomarker Activity (AID 2283021).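 For AC50: MIG protein level measured by immunoassay in the treated endothelial cultures.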 The following applies: primary human endothelial cells (HUVEC); actives raise or lower the signal. An outline of the steps: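 ELISA-measured MIG in dosed HUVEC 3C cultures at 24 h, analysed by bidirectional fitting with DMSO defining baseline activity.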

Assay [17] deals with Retinoic acid receptor alpha (Homo sapiens) (UniProt P10276). Briefly: ATG_RARa_TRANS: Attagene TRANS-FACTORIAL HepG2 Assay for human Retinoic Acid Receptor alpha (RARa) (AID 2283005; active = hit-call score of the fitted dose curve at least 0.9, where 1 is the maximum). The method, boiled down:
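Reporter transcripts, measured by RT-PCR with fluorescent labeling and capillary electrophoresis after 24 h dosing, reflect activity of an exogenous human RARa–GAL4 fusion in transiently transfected HepG2. Fitted for increase relative to DMSO.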

Read-out in assay [18]: Human Leukocyte Antigen - DR isotype (HLADR), HLA-DRA (gene 3122)
The assay can be described thus: BSK_3C_HLADR: BioMAP Diversity Plus: 3C Assay for Human Leukocyte Antigen - DR isotype (HLADR) Biomarker Activity (AID 2283019).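 For outcome: ELISA of cell-surface HLA-DR on HUVEC 24 h after dosing.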 The settings on record: primary human endothelial cells (HUVEC); actives raise or lower the signal. The method, boiled down: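 Endothelial cells from human umbilical vein are treated with test chemical; after 24 h, HLA-DR levels are measured by ELISA. Data are fitted in both directions using DMSO as the baseline.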

E-selectin (Homo sapiens), sequence (P16581 whole entry, looked up): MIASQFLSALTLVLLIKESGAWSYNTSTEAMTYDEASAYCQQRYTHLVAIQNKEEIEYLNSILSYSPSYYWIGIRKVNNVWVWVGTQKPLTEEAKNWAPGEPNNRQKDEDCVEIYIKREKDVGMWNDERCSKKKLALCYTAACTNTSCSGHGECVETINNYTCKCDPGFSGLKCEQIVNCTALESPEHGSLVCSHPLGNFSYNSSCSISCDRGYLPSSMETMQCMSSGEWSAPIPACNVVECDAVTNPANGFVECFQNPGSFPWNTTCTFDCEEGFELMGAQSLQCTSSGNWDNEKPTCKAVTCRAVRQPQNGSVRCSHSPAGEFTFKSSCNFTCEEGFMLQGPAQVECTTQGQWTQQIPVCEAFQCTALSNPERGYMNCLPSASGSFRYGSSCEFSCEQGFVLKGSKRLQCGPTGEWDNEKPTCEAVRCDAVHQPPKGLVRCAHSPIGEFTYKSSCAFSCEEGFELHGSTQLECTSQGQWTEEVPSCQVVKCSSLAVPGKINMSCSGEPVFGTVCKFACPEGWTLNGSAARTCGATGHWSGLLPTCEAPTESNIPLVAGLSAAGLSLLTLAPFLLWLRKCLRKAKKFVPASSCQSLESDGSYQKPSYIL
Peroxisome proliferator-activated receptor gamma (Homo sapiens), sequence (P37231 whole entry, looked up, the tested form may be a part): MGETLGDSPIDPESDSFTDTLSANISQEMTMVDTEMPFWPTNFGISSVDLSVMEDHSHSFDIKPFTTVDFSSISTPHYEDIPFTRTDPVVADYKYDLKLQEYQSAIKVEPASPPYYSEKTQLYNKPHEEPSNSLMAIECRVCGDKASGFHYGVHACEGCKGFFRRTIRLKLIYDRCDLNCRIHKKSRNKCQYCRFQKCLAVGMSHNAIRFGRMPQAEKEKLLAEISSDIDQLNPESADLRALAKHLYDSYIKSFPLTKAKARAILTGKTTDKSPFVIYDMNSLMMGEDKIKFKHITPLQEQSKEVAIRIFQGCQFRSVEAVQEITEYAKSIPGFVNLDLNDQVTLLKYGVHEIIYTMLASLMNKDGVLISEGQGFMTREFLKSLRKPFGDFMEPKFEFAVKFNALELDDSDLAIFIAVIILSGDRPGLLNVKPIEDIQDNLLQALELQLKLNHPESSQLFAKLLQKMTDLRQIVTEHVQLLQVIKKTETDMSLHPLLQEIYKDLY
Retinoic acid receptor RXR-alpha (Homo sapiens), sequence (P19793 whole entry, looked up, the tested form may be a part): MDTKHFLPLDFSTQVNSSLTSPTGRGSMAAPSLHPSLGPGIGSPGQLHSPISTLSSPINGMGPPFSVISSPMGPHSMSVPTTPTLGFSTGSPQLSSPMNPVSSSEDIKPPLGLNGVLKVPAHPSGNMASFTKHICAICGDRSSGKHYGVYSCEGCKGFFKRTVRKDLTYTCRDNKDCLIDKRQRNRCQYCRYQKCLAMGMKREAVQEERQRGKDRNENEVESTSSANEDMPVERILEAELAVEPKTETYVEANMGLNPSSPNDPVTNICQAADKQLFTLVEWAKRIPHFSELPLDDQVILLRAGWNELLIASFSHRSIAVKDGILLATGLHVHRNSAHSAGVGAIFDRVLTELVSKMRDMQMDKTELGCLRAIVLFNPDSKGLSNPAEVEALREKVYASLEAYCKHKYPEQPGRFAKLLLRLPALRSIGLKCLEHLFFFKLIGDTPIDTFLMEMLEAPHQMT
Nuclear receptor subfamily 1 group I member 2 (Homo sapiens), sequence (O75469 whole entry, looked up, the tested form may be a part): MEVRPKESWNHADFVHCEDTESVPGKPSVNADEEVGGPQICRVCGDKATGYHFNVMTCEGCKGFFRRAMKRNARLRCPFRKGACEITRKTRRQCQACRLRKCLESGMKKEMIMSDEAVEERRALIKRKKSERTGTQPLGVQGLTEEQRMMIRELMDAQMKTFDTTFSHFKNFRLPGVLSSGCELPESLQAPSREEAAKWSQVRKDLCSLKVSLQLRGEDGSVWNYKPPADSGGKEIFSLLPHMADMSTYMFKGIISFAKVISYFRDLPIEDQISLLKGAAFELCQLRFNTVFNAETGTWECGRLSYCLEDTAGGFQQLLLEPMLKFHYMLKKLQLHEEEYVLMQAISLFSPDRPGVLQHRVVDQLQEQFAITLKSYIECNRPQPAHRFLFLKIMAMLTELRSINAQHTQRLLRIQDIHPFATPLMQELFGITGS
human Peroxisome Proliferator-activated Receptor delta (PPARd), PPARD (gene 5467), sequence (Q03181 whole entry, looked up, the tested form may be a part): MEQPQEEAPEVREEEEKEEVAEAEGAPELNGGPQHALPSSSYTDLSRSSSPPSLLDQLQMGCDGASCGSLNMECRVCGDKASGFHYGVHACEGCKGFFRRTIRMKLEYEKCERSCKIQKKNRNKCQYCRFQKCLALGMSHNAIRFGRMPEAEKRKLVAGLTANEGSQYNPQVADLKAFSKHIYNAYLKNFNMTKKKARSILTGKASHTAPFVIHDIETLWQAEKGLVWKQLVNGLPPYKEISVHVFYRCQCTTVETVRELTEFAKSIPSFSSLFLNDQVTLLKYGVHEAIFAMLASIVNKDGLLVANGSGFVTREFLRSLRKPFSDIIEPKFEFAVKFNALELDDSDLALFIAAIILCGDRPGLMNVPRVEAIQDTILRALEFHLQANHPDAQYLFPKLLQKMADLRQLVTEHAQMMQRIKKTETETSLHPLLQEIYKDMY
human Peroxisome Proliferator-activated Receptor alpha (PPARa), PPARA (gene 5465), sequence (Q07869 whole entry, looked up, the tested form may be a part): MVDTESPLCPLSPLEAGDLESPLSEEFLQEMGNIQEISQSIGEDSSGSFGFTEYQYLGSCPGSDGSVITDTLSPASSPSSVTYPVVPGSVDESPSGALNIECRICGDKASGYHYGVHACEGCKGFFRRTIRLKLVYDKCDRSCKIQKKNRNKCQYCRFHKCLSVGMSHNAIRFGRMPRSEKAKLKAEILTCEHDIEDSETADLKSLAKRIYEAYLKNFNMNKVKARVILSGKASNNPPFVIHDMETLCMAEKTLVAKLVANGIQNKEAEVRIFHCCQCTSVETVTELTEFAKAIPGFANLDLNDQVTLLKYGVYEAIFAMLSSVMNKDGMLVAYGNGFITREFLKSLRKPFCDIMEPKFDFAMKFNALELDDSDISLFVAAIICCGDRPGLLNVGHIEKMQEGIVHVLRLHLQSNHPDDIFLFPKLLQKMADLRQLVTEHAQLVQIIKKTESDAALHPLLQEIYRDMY
human RAR-related Orphan Receptor gamma (RORg), RORC (gene 6097), sequence (P51449 whole entry, looked up, the tested form may be a part): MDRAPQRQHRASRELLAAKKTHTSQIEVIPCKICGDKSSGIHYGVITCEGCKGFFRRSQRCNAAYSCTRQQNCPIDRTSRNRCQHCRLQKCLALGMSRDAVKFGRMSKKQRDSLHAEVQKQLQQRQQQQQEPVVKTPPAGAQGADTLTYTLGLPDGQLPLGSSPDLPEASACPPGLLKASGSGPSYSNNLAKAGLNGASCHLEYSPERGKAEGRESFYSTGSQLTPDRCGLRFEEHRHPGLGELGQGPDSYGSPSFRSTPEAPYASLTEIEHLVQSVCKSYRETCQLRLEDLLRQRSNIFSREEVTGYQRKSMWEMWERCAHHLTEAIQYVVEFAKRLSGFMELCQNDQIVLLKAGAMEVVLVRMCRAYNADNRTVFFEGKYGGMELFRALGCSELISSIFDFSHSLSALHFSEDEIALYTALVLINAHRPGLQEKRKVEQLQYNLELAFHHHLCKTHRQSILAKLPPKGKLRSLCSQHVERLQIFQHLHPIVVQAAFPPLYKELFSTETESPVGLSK
human Thyroid Receptor alpha (THRa1), THRA (gene 7067), sequence (P10827 whole entry, looked up, the tested form may be a part): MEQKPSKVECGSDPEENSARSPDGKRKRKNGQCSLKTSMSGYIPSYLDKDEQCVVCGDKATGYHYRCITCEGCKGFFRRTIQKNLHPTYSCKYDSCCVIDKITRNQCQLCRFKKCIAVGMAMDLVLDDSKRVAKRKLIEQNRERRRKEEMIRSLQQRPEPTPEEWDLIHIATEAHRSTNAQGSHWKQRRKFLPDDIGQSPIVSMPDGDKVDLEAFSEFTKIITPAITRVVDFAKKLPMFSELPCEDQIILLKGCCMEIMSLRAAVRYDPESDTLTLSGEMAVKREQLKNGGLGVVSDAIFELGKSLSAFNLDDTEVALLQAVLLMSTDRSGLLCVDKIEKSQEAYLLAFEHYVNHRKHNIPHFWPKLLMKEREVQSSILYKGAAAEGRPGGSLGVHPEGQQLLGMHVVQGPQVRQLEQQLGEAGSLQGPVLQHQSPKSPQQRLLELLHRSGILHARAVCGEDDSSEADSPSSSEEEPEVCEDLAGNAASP
human Retinoid X Receptor beta (RXRb), RXRB (gene 6257), sequence (P28702 whole entry, looked up, the tested form may be a part): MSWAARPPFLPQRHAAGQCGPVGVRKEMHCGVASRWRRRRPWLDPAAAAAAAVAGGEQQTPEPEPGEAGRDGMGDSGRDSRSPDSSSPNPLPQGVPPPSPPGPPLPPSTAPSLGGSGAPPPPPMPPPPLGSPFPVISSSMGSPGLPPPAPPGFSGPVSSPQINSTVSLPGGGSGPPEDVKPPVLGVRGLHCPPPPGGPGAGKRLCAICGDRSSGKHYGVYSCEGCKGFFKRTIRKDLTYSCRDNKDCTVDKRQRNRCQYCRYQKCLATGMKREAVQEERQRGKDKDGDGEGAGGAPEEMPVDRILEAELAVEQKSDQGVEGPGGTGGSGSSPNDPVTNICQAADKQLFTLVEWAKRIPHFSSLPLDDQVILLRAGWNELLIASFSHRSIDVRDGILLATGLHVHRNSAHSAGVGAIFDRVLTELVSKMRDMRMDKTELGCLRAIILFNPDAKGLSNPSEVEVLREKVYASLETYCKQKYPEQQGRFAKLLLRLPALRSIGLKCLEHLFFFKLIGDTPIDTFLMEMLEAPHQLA
Retinoic acid receptor alpha (Homo sapiens), sequence (P10276 whole entry, looked up, the tested form may be a part): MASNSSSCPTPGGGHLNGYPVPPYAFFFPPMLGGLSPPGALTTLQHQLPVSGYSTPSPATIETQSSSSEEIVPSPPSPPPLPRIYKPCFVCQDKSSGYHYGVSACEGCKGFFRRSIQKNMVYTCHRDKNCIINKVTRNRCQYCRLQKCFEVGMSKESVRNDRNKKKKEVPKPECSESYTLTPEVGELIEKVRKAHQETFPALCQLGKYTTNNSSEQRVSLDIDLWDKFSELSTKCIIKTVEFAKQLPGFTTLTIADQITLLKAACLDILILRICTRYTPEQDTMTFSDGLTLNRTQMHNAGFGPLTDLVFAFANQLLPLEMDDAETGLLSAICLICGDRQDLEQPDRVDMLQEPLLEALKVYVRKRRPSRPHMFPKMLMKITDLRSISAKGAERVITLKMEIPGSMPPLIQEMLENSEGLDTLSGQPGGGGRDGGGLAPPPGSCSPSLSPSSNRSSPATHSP

What is called AC50 is the concentration at which the activity in the assay is half-maximal. With `O=C(O)C(F)(F)C(F)(F)C(F)(F)C(F)(F)C(F)(F)C(F)(F)C(F)(F)C(F)(F)F`, the AC50 was 40.2 µM (active) and 43.3 µM (active) in assay [1]; 15.9 µM (active) and 27.4 µM (active) and 22.5 µM (active) in [2]; 49.7 µM (active) and 48 µM (active) in [5]; 43.4 µM (active) and 70 µM (active) and 42.3 µM (active) in assay [6]; 47.5 µM (active) and 104 µM (active) and 50 µM (active) in [7]; 13.3 µM (active) and 41.1 µM (active) and 26.3 µM (active) in assay [10]. Moreover, in assay [13], the AC50 was 35 µM (active) and 49.9 µM (active) and 46.6 µM (active). Further, the result in [1], in [3], in assay [4], in assay [5], in assay [8] and in [9] was inactive. The molecule was called inactive in [11], in assay [12], in assay [14], in assay [15] and in assay [16].

Consider `CCCCCCCCCC[N+](C)(C)CCCCCCCCCC`, for which the concentration at half-maximal activity (AC50) in assay [1] is 4.08 µM (active); in [4], 6.48 µM (active); in assay [5], 1.8 µM (active); in assay [13] it was 7.76 µM (active); in assay [14], 3.16 µM (active); in assay [18], 2.22 µM (active). For the same molecule, the AC50 in assay [15] was 4.54 µM (active); in assay [16] it was 5.66 µM (active). In addition, the outcome in [2], in [17], in assay [6], in assay [7], in [8] and in assay [11] was inactive.

For `O=C(NC(=O)c1c(F)cccc1F)Nc1cc(Cl)c(OC(F)(F)C(F)F)c(Cl)c1`, the outcome in [1], in [2], in [3], in assay [4], in assay [17] and in assay [5] was inactive. In addition, the molecule was classed as inactive in assay [6], in assay [7], in [9], in [10], in [11] and in [13]. The result in assay [14], in assay [18], in assay [15] and in [16] was inactive.
